# Some of the results follow. Active and inactive are the calls of the source. No stated cut-off is given here; in the data, active means inhibition above about 0.66%; inactive means the rest.
# Biological target: Beta-lactamase TEM (Escherichia coli) (UniProt P62593)
# Experiment: TEM-1 inhibition (serine beta-lactamase), epi-absorbance biochemical counter-screen, VIM-2/IMP-1 inhibitor project (AID 2184)
# Conditions: TEM-1 beta-lactamase, nitrocefin absorbance inhibition; at 5.6 µM; hits give high values
# Chain of Beta-lactamase TEM (Escherichia coli) (P62593 whole entry, looked up): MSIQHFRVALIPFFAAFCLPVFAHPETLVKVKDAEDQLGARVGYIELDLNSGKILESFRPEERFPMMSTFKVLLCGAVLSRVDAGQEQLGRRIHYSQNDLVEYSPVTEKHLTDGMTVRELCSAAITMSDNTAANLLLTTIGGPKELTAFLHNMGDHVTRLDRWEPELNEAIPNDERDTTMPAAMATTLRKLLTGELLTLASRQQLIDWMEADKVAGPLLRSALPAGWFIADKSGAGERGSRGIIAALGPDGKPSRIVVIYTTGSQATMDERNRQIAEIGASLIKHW
row,SMILES,inhibition
1,Nc1c(C(=O)c2cccs2)sc2nsc(SCCN3CCCCC3)c12,23.4% (active)
2,NC(=O)c1ccc(NC(=O)COC(=O)c2c3c(nc4ccccc24)/C(=C\c2ccc4c(c2)OCO4)CCC3)cc1,-4.26% (inactive)
3,CCC(=C/c1sc2ccc3ccccc3c2[n+]1C)/C=C1\Sc2ccc3ccccc3c2N1C,-0.12% (inactive)
4,C/C(=N\Nc1ccc(S(N)(=O)=O)cc1[N+](=O)[O-])c1cccs1,1.6% (active)
5,NS(=O)(=O)c1ccc(NC(=O)COC(=O)c2c3c(nc4ccccc24)/C(=C\c2ccc4c(c2)OCO4)CCC3)cc1,-4.87% (inactive)
6,Cc1nn(C)cc1N1C(=O)c2cccc3c(N)ccc(c23)C1=O,43.9% (active)
7,c1ccc(-c2nccc(-c3ccc(-n4cnc5ccccc54)cc3)n2)nc1,-3.39% (inactive)
8,Cc1cc2nc3c(=O)n(Cc4ccccc4)c(=O)[nH]c3nc2cc1N,30.2% (active)
9,Oc1ccc2ccc3cccc[n+]3c2c1,25.5% (active)
10,COc1cc(/C=C2/SC(=S)N(Cc3ccccc3)C2=O)cc(OC)c1O,12.7% (active)
11,CN1C(=O)c2cccc3c(N)ccc(c23)C1=O,49.7% (active)
